# Results taken from PubChem BioAssay AID651820 (National Center for Advancing Translational Sciences (NCATS), 2012).
# Out of some 340,000 compounds screened, about 12,000 (3.5%) were called active. Roughly 18% stayed inconclusive and do not appear here. The call rests on the fitted dose curve; in most records, active means well fitted inhibition curve with a large enough effect; inconclusive means small, poorly fitted or top-dose-only effect, or another doubt; inactive means no such curve, though single readings can be large or run the other way. Many of the other results were omitted from the sample, so actives are more common in it than they were.
# Test: qHTS Assay for Inhibitors of Hepatitis C Virus (HCV)
# Details: Huh7.5.1 HCVcc-Cre infection, luciferase reporter, 44 h; series mostly up to 41.8 µM; activity change, negative = inhibition: at the top concentration
# Procedure, shortened: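 Cells seeded at 1,000/well and cultured 4 h, then compounds added followed by HCVcc-Cre virus (~0.5 moi). After 44 h further culture, luciferase substrate was added, plates held 15 min at room temperature, and luminescence read for 15 sec.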
# On the % scale 0 is the no-effect control and ±100 the full control effect; potency means the concentration at half of the fitted maximal effect.
SMILES,"activity change, negative = inhibition",Potency
O=[N+]([O-])c1cc2ccccc2nc1-c1ccccc1,-18.8% (inactive),–
O=C(CN1C(=O)c2ccc([N+](=O)[O-])cc2C1=O)Nc1nnc(C2CC2)s1,33.3% (inactive),–
CC(C)COc1ccc(C(=O)NNC(=O)CCC(=O)c2cccs2)cc1,1.77% (inactive),–
Cc1ccc(S(=O)(=O)N2CCCCC2)cc1C(=O)N1CCN(CCO)CC1,-5.13% (inactive),–
CC(=O)NCCC(=O)Nc1nc(-c2ccc3c(c2)OCCO3)cs1,-11.8% (inactive),–
COc1ccc2ccccc2c1/C=N/NC(=O)c1cc(C)[nH]n1,-6.93% (inactive),–
Cc1ccc(S(=O)(=O)N2[C@@H](c3ccc(Br)cc3)C(C(=O)O)=C[C@H]2CC2CCCC2)cc1,4.65% (inactive),–
O=C(OCC(=O)N1CCN(C(=O)c2ccco2)CC1)c1c(Cl)cccc1Cl,16.5% (inactive),–
Cc1ccc(NC(=O)CCC(=O)N2CCC(c3ccccc3)=N2)cc1S(=O)(=O)N1CCCCC1,13.3% (inactive),–
COc1ccccc1N1CCN(C(=O)Cn2nnc(-c3cccs3)n2)CC1,-8.71% (inactive),–
O=C(NCc1ccccc1Cl)C1CCCO1 (configuration not stated),18.6% (inactive),–
CCC(=O)c1cn(CCOc2ccccc2OC)c2ccccc12,–,8.91 µM (active)
COCCn1c(SCc2nc3cc(OC)c(OC)cc3c(=O)[nH]2)nnc1-c1ccncc1,21.9% (inactive),–
CN(Cc1ccc(CNC[C@H]2O[C@@H](n3cnc4c(N)ncnc43)[C@H](O)[C@@H]2O)o1)S(C)(=O)=O,35.2% (inactive),–
CC[C@]12c3[nH]c4cc(CCC(=O)N(C)C)ccc4c3CCN1C(=O)[C@@H](CC(=O)NCCCN(C)C)C[C@@H]2C(=O)N1CCN(C(=O)c2ccco2)CC1,–,inactive
O=C(COC(=O)c1cc[n+]([O-])cc1)Nc1ccc(Cl)c(C(F)(F)F)c1,0.896% (inactive),–
C[C@H]1CN([C@@H](C)CO)C(=O)Cc2cc(NS(C)(=O)=O)ccc2O[C@@H]1CN(C)CC1CC1,15.9% (inactive),–
COc1ccc(Nc2cc(Cl)ccc2C(=O)O)cn1,7.73% (inactive),–
O=C(N/N=C/c1c[nH]c2ccccc12)c1ccccc1O,7.77% (inactive),–
O=C1CC(c2ccccc2)C(c2ccccc2)=NN1 (configuration not stated),-4.55% (inactive),–
O=C(COC(=O)/C=C/c1cccc(Cl)c1)NCc1cccs1,17.5% (inactive),–
CCCCN1C(=O)C(=O)N(CC(=O)Nc2cccc(C(C)=O)c2)C1=O,11.1% (inactive),–
CCN(CC)CCCNC(=O)c1cc2c(=O)[nH]c3ccc(C)cc3c2s1,-15.9% (inactive),–
CSCCC1NC(=O)N(CC(=O)Nc2cccc(S(=O)(=O)N3CCCCCC3)c2)C1=O (configuration not stated),–,11.2 µM (active)
Cc1nc(-c2ccc(F)cc2)c(CC(=O)Nc2cc(S(=O)(=O)N3CCCCC3)ccc2C)s1,-18.8% (inactive),–
COc1ccc(CC(=O)N/N=C(\C)c2ccccn2)cc1,-28.1% (inactive),–

SMILES,"activity change, negative = inhibition",Potency
Cc1c(CN2CC[C@@H](N3CCN(c4ccccn4)CC3)[C@H](O)C2)[nH]c2ccc(F)cc12,-28.5% (inactive),–
OCC[C@H]1C[C@H](O)[C@@H](O)[C@]2(CCc3ccccc3O2)O1,-5.5% (inactive),–
CS(=O)(=O)c1ccc(Cl)c(NC(=O)COC(=O)c2cccc(S(=O)(=O)N3CCCC3)c2)c1,8.03% (inactive),–
Oc1c(C=Nc2cccc3nsnc23)ccc2ccccc12,-29.7% (inactive),–
O=C(c1ccc2c(c1)N(Cc1ccc(F)cc1)C(=O)CS2)N1CCOCC1,14.1% (inactive),–
Cn1c(-c2ccc(F)cc2)cnc1SCC(=O)NCc1ccco1,4.53% (inactive),–
Cc1c(C(=O)Nc2ccccn2)oc2ccc(Br)cc12,-2.03% (inactive),–
Cc1cc(C)c(C)c(S(=O)(=O)N2CCN(C(=O)c3ccc4c(=O)n5c(nc4c3)CCC5)CC2)c1C,-7.77% (inactive),–
Cn1c(N)c(C(=O)COC(=O)/C=C/c2cccc(C(F)(F)F)c2)c(=O)n(C)c1=O,5.92% (inactive),–
CC(=O)c1cc(CN2CCC(C(=O)Nc3cccc(-c4cscn4)c3)CC2)cs1,–,10 µM (active)
O=C(CSc1nc(-c2ccccc2)cs1)Nc1cccc([N+](=O)[O-])c1,–,11.2 µM (active)
CCC(C)N(C(=O)Cn1nc(C)c([N+](=O)[O-])c1C)C1CCS(=O)(=O)C1 (configuration not stated),35.7% (inactive),–
N#CCC(=O)Nc1ccc(C(=O)OCC(=O)Nc2sc3c(c2C#N)CCCC3)cc1,-2.61% (inactive),–
O=C(c1ccc(Cl)c(S(=O)(=O)N2CCCCC2)c1)N1CCCCCC1,-27.9% (inactive),–
C=CCC[C@@H](Cc1ccc(F)cc1)C(=O)O[C@H](CNC(=O)[C@H](CC=C)CC(=O)N(CCO)Cc1ccccc1)c1ccccc1,–,8.91 µM (active)
CCOc1cc2[nH]c(=S)n(Cc3ccc(C(=O)NCCOC)cc3)c(=O)c2cc1OCC,-16.6% (inactive),–
Cc1ccc(Cl)c(OCC(=O)N(C)CC(=O)Nc2ccc(N3CCOCC3)cc2)c1,-13.6% (inactive),–
COc1ccc(NC(=O)CCNC(=O)Cn2cnc3sc4c(c3c2=O)CCCC4)cc1OC,13.8% (inactive),–
CCC1(C)Cc2c(sc3nc(SC)nc(N)c23)CO1 (configuration not stated),-16.9% (inactive),–
COc1cc2c(cc1OC)C(c1ccc(C)o1)CC(=O)N2 (configuration not stated),-1.02% (inactive),–
CCN(CC)C(=O)[C@H]1C[C@H](CC(=O)NCC23CC4CC(CC(C4)C2)C3)C(=O)N2CCc3c([nH]c4cc(CCC(=O)N(C)C)ccc34)[C@]12C,-5.73% [at 8.37 µM] (inactive),–
Cc1nc(/N=C(\N)NC(=O)NC2CCCCC2)nc2ccccc12,–,11.2 µM (active)
COc1ccc(C(=O)Nc2cc(S(=O)(=O)N3CCCC3)ccc2Cl)cc1,-7.01% (inactive),–
CCOC(=O)Nc1ccc2c(c1)N(C(=O)CCN1CCN(CCO)CC1)c1ccccc1CC2,6.1% (inactive),–
CC(=O)c1ccc(NC(=O)C2CCCN2S(=O)(=O)c2cccs2)cc1 (configuration not stated),8.62% (inactive),–
Cc1cc(NC(=O)CSc2nnc(-c3ccco3)n2N)no1,8.97% (inactive),–

SMILES,"activity change, negative = inhibition",Potency
CC1C(C)N(C(=O)CCl)c2ccccc2N1C(=O)CCl (configuration not stated),–,4.47 µM (active)
COCCn1cnnc1SCC(=O)Nc1cccc(S(=O)(=O)N2CCCCC2)c1,-6.89% (inactive),–
Cc1cccc(C)c1OC(=O)CSc1nnc(-c2ccccc2)o1,-4.66% (inactive),–
COc1cc(C(=O)Nc2nccs2)cc(OC)c1OC,–,14.1 µM (active)
Cc1ccc(NS(=O)(=O)c2ccc(-c3coc(C)n3)cc2)c(C)c1,–,11.2 µM (active)
COc1ccc(Cl)cc1NC(=O)COc1ccc2c(c1)OCO2,-5.11% (inactive),–
O=C(N/N=C/c1ccc2c(c1)OCO2)c1ccc(Cn2cc([N+](=O)[O-])cn2)o1,5.24% (inactive),–
Cc1ccc(NC(=O)C2CC2)cc1S(=O)(=O)N1CCOCC1,7.05% (inactive),–
Cc1cccc(OCC(O)CN2CCN(CCN3C(=O)c4cccc5cccc(c45)C3=O)CC2)c1C (configuration not stated),–,8.91 µM (active)
N#Cc1cc([N+](=O)[O-])ccc1NC(=O)COC(=O)c1cnccn1,10.2% (inactive),–
COc1ccc(CCNc2ncnc3c2nnn3Cc2ccccc2)cc1,-8.73% (inactive),–
COc1ccccc1OCc1ccc(C(=O)NC(C)c2ccccc2)o1 (configuration not stated),–,7.08 µM (active)
COc1cccc(CC(=NO)c2cccc(OC)c2)c1,0.648% (inactive),–
COc1ccc(S(=O)(=O)N2CCN(CC(=O)N3c4ccccc4CC3C)CC2)cc1OC (configuration not stated),1.67% (inactive),–
CC(=O)OC1C2(CC3N4C(=O)C5(CO)SSC4(CC31O)C(=O)N5C)OC(C)C(C)(C)C2=O (configuration not stated),–,0.562 µM (active)
Nc1c(-c2ccccc2)nnn1Cc1ccccc1,0.76% (inactive),–
O=C(Cc1ccc(NC(=O)C2CCCN(C(=O)C3CCCCC3)C2)cc1)Nc1cccc(C(=O)N2CCCCC2)c1 (configuration not stated),-22.8% [at 8.37 µM] (inactive),–
CCCCC(=O)Nc1nc(C)c(-c2csc(Nc3ccc(Cl)cc3)n2)s1,–,8.91 µM (active)
CSc1nnc(NC(=O)c2nc(S(=O)(=O)Cc3ccc(C)cc3)ncc2Cl)s1,–,12.6 µM (active)
O=C(NCc1cccs1)C1CCN(S(=O)(=O)c2ccc(Cl)cc2)CC1,-19.5% (inactive),–
CN1CCN(c2ccc(NC(=O)c3cc(Cl)c4c(c3)OCCO4)cc2)CC1,–,10 µM (active)
Cc1ccn(-c2cccc(-n3ccc(C)n3)n2)n1,11.3% (inactive),–
CCOc1ccc(NC(=O)CN(C)C(=O)Cc2sc(C)nc2-c2ccc(F)cc2)cc1OCC,-12.3% (inactive),–
COc1ccc(C(=O)Nc2ccc(CN3CCOCC3)cc2)cc1,3.24% (inactive),–
COc1cccc(NC(=O)C2C(c3ccccc3)C2(Cl)Cl)c1 (configuration not stated),–,12.6 µM (active)
O=C(CNC(=O)c1ccco1)NNC(=O)c1ccc(Br)cc1,20.7% (inactive),–

SMILES,"activity change, negative = inhibition",Potency
COc1ccc(C(CNC(=O)c2ccc(NS(=O)(=O)c3ccc(F)c(C)c3)cc2)N(C)C)cc1 (configuration not stated),-7.07% (inactive),–
CCCCCCCCn1c2c(c(=N)c3c1CCC3)CCCC2,–,3.98 µM (active)
O=C(N/N=C/c1sc(N2CCCCC2)nc1-c1cccs1)c1cccnc1,–,11.2 µM (active)
Cn1c2c(c(=O)n(C)c1=O)CN(Cc1ccco1)CN2,29.8% (inactive),–
O=C(CCl)Nc1ccc(Sc2ccc(NC(=O)CCl)cc2)cc1,–,3.98 µM (active)
CCOc1ccc(NC(=O)Nc2cc(C)on2)cc1,0.646% (inactive),–
COC1=CC(=O)OC(c2ccc(OC)cc2)C1 (configuration not stated),1.66% (inactive),–
O=C1C2C3C=CC(C3)C2C(=O)N1c1ncc([N+](=O)[O-])s1 (configuration not stated),0.319% (inactive),–
Cc1cc(C)c(CN2CCN(C(=O)Cn3ccc(NC(=O)OCc4ccccc4)nc3=O)CC2)c(C)c1,–,4.47 µM (active)
N=C1c2ccccc2-c2ccccc21,8.98% (inactive),–
CNC(=O)N1c2ccccc2C=Cc2ccccc21,2.06% (inactive),–
Cn1nc(C(=O)OCC(=O)N(Cc2ccccc2)C(C)(C)C)c2ccccc2c1=O,-24.2% (inactive),–
Cc1cc2oc(=O)cc(CN3CCN(Cc4ccccc4)CC3)c2cc1C,-11.3% (inactive),–
CCCCn1c(N)c(N(CC(C)C)C(=O)C2CSC3(C)CCC(=O)N23)c(=O)[nH]c1=O (configuration not stated),0.302% (inactive),–
Brc1ccc2nc(N3CCCC3)sc2c1,–,11.2 µM (active)
CCOc1ncccc1C(=O)OCC(=O)N1c2ccccc2CC1C (configuration not stated),-0.457% (inactive),–
Cc1noc(C)c1NC(=O)Nc1ccc2c(c1)C(=O)N([C@H](C)CO)C[C@H](C)[C@@H](CN(C)C(=O)Nc1ccc(C(F)(F)F)cc1)O2,–,3.98 µM (active)
O=C(Nc1ccc(NC(=O)c2ccccc2F)cc1)c1ccccc1F,4.39% (inactive),–
CN(C)CCn1c2c(c(SCC(=O)Nc3ccccc3C(F)(F)F)nc1=O)CCCC2,8.07% (inactive),–
CC(=O)c1c(C)[nH]c(C(=O)OCC(=O)Nc2sc3c(c2C#N)CCCC3)c1C,–,12.6 µM (active)
CCc1cccc(NC(=O)C2CCCN(S(=O)(=O)c3ccc4[nH]c(=O)ccc4c3)C2)c1 (configuration not stated),-6.12% (inactive),–
O=c1[nH]c(N2CCOCC2)nc2ccccc12,9.82% (inactive),–
OCC1(CO)CC2(C1)CC(CO)(CO)C2,3.43% (inactive),–
CN1CCN(c2ccc(NC(=O)c3ccc4c(c3)OCCO4)cc2Cl)CC1,-11% (inactive),–
